# From PubChem BioAssay (Tox21)
# Records with an inconclusive call do not appear. A number with no mark means an inactive call. Calls of active or inactive are those of the source. Calls follow the shape of the full dose curve.
# Tested on: not listed separately
# Assay: qHTS assay to identify small molecule agonists of the AP-1 signaling pathway - cell viability counter screen (AID 1159525); also: nearly all actives have a fitted effect of over 55% in size
# Settings: ME-180 AP-1-bla cells viability, ATP luminescence, 5 h; series mostly up to 76.8 µM; viability change, negative = cytotoxic: at the top concentration
# Summary of the method: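 Intracellular ATP by Cell Titer Glo luminescence (30 min, RT) in the same ME-180 AP-1-bla wells after the 5 h compound exposure at 37 °C. Normalised to tetra n-octyl ammonium bromide and DMSO controls.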
Structure (SMILES),"viability change, negative = cytotoxic",Potency
BrC(Br)C(Br)(Br)Br,-34.6%,
COc1cccc2c1C(=O)c1c(O)c3c(c(O)c1C2=O)C[C@@](O)(C(=O)CO)CC3OC1CC(N2CCOC(OC)C2)C(O)C(C)O1 (some centres undefined),-0.321% [at 35.3 µM],
CC(C)(O)c1cnn2c(-c3ccc(F)c(-c4c(F)cccc4C#N)c3)cnc2n1,-2.35%,
CC1(C)[C@H](C(=O)O[C@H](C#N)c2cccc(Oc3ccccc3)c2)[C@@H]1/C=C(\Cl)C(F)(F)F,,inactive
O=[N+]([O-])c1ccc2ccc3cccc4ccc1c2c34,-1.79%,

# Tested on: not listed separately
# Assay: qHTS assay to identify small molecule agonists of the AP-1 signaling pathway (AID 1159526); also: % is scaled to controls: 0 for no effect and ±100 for the full control effect
# Settings: ME-180 (cervical carcinoma) AP-1-bla reporter, beta-lactamase FRET ratio, 5 h; series mostly up to 76.8 µM; activation: at the top concentration
Structure (SMILES),activation,Potency
Oc1c(Cl)c(Cl)cc(Cl)c1Cl,9.78%,
CCOC(=O)C1(c2ccccc2)CCN(CCC(C#N)(c2ccccc2)c2ccccc2)CC1,-0.236% [at 35.3 µM],
N#C/C=C/C#N,-0.15%,
CC(=O)/C=C/c1ccc2c(c1)OCO2,-6.61%,
CSCCCN=C=S,-1.33%,
CN(C)C1CSSSC1,21.6%,
CC(Cc1ccc(C(C)(C)C)cc1)CN1C[C@@H](C)O[C@@H](C)C1 (some centres undefined),15.3%,
CC(C)Oc1cccc(NC(=O)c2ccccc2C(F)(F)F)c1,3.39%,
BrC(Br)C(Br)(Br)Br,-1.21%,
CC1(C)[C@H](C(=O)O[C@H](C#N)c2cccc(Oc3ccccc3)c2)[C@@H]1/C=C(\Cl)C(F)(F)F,,inactive
O=[N+]([O-])c1ccc2ccc3cccc4ccc1c2c34,-7.65%,

# Target: Retinoic acid receptor RXR-alpha (Homo sapiens) (UniProt P19793)
# Assay: qHTS assay to identify small molecule agonists of the RXR signaling pathway (AID 1159527); also: % is scaled to controls: 0 for no effect and ±100 for the full control effect; nearly all actives have a fitted effect of over 35% in size
# Settings: HEK293T RXRa-UAS-bla, beta-lactamase ratio, 16 h; series mostly up to 76.8 µM; activation: at the top concentration
# Summary of the method: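 Beta-lactamase reporter assay, agonist format. Engineered HEK 293T line, charcoal-stripped FBS at 2%, overnight (16 hr) exposure, fluorescence at 460 and 530 nm after 405 nm excitation.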
# Chain of Retinoic acid receptor RXR-alpha (Homo sapiens) (P19793 whole entry, looked up): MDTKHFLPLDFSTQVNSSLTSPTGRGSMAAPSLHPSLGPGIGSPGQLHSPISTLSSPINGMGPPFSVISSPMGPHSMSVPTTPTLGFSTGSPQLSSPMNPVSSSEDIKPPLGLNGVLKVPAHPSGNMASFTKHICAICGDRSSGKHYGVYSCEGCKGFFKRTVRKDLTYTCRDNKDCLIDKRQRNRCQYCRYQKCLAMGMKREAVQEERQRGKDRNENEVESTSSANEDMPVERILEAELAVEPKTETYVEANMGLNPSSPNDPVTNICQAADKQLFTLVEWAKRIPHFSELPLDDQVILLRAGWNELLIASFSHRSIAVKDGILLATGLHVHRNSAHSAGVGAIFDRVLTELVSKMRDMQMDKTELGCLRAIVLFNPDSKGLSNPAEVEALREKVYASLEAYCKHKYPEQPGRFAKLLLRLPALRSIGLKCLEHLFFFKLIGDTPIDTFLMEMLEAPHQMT
row,Structure (SMILES),activation
1,c1ccc2c(c1)[nH]c1cnccc12,5.14%
2,N#C/C=C/C#N,-0.102%
3,O=c1oc2ccccc2c(O)c1Cc1c(O)c2ccccc2oc1=O,-2.02% [at 35.3 µM]
4,C[C@]12CC[C@@H]3c4ccc(OC(=O)N(CCCl)CCCl)cc4CC[C@H]3[C@@H]1CC[C@@H]2O,-15.7% [at 35.3 µM]
5,CSCCCN=C=S,1.9%
6,CC(C)[C@H](C(=O)OC(C#N)c1cccc(Oc2ccccc2)c1)c1ccc(OC(F)F)cc1 (some centres undefined),-5.02%
7,CC(Cc1ccc(C(C)(C)C)cc1)CN1C[C@@H](C)O[C@@H](C)C1 (some centres undefined),-10.6%
8,c1ccc(Nc2ccc3ccccc3c2)cc1,-11%
